We go through 28 compounds from PubChem BioAssay (EPA / NIEHS).

What is called AC50 is the concentration at which the activity in the assay is half-maximal.

Some structures have more than one record in an assay (separate samples or runs), and their calls can disagree. Active and inactive are the calls of the source. Rule for the calls: active = hit-call score of the fitted dose curve at least 0.9, where 1 is the maximum; inactive = score below 0.9.

This experiment can be described thus: APR_HepG2_p53Act_72hr: Apredica 72-hour HepG2 Assay for p53 Activation (AID 2282923).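 Note: average cellular p53 protein immunofluorescence intensity in HepG2 cells.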 As to conditions: high-content imaging, actives raise or lower the signal. How it is done:
APR_HepG2_72hr is a cell-based, multiplexed-readout assay that uses HepG2, a human liver cell line, with measurements taken at 72 hours after chemical dosing in a 384-well plate.APR_HepG2_p53Act_72hr is one of 10 assay component(s) measured or calculated from the APR_HepG2_72hr assay. It is designed to make measurements of dna content, a form of viability reporter, as detected with fluorescence intensity signals by HCS Fluorescent Imaging technology.Data from the assay component APR_HepG2_p53Act_72hr was analyzed into 1 assay endpoint. This assay endpoint, APR_HepG2_p53Act_72hr, was analyzed with bidirectional fitting relative to DMSO as the negative control and baseline of activity. Using a type of viability reporter, measures of protein for gain or loss-of-signal activity can be used to understand the signaling at the pathway-level as they relate to the gene TP53. Furthermore, this assay endpoint can be referred to as a primary readout, because this assay has produced multiple assay endpoints where this one serves a signaling function. To generalize the intended target to other relatable targets, this assay endpoint is annotated to the dna binding intended target family, where the subfamily is tumor suppressor.
Cells were treated with dimethyl sulfoxide (DMSO) as a solvent control at a final concentration of 0.5% v/v or with compounds in DMSO with a resulting final DMSO concentration of 0.5% v/v. Compound treatment was done at concentrations of 0.39, 0.78, 1.56, 3.12, 6.24, 12.5, 25, 50, 100, and 200 uM in duplicate on each plate. Cells were treated with compounds for 1, 24, or 72 hr. Carbonyl […] m-chloro-phenylhydrazone (CCCP) and taxol were used as positive controls for mitochondrial function and cytoskeletal stability, respectively; DMSO served as the negative control for this experiment. Cells were fixed by the direct addition of 50 uL formaldehyde in Hank's Balanced Salt Solution (HBSS) to a final concentration of 3.7%. After incubation in the fixation medium for 30 min at room temperature (293-298 K), cells were rinsed twice with HBSS and treated with cell permeabilization buffer (16 uL of 0.5% Triton X-100) for 10 min at room temperature (293-298 K) before labeling. For mitochondrial membrane potential and mitochondrial measurements, pre-fixed cells were incubated with 50 uL of MitoTracker Red CMXRos (Invitrogen) at a concentration of 250 nM for 30 min before fixation. In the remaining cases, post-fixed cells were labeled by incubation with a multiplexed mixture of primary antibodies in HBSS for 60 min at room temperature (293-298 K) to detect immunoreactivity of c-Jun (1:500), phospho-histone H3 (1:100), phospho-histone H2A.x (1:200), p53 (1:400), alpha-tubulin (1:200) and Hoechst 33342 (2 ug/mL). Cells were labeled for multiplexed imaging on two separate plates: a) Hoechst 33342, MitoTracker Red, phospho-histone H3, and alpha-tubulin, and b) Hoechst 33342, phospho-histone H2A.x, and c-Jun. A final rinse with HBSS (50 uL) was performed before analysis. The primary and secondary antibodies for the proteins were phospho-histone H3 (rabbit anti-phospho-histone H3 and FITC-donkey anti-rabbit IgG), phospho-histone H2A.x (mouse anti-phospho-histone H2A.x and FITC-donkey anti-mouse IgG), c-Jun (rabbit anti-phospho-c-Jun and Cy3-donkey anti-rabbit IgG), p53 (sheep anti-p53 and Cy5-donkey anti-sheep IgG), alpha-tubulin (mouse anti-alpha-tubulin and Cy5-donkey anti-mouse IgG). These antibodies are available as the CellCiphr HepG2 assay kit (Millipore).Digital images of each well were captured using a Cellomics ArrayScan VTI (Thermo Scientific Cellomics) (0.8 NA objective, 0.63x optical coupler, and XF-93 filter set) at 20x magnification. The images were acquired using the autofocus feature of the ArrayScan instrument, which entails the following steps. First, the camera focuses on channel 1 (Hoechst 33342), where nuclei are identified. Second, a Z offset of 1 um is used for capturing mitochondria (MitoTracker Red). […]
For the compound `CC(=O)[O][Hg][c]1ccccc1`, the AC50 is 4.66 µM (active).

Take `CCCCCCCCc1ccc(O)cc1`: the outcome was inactive.

For `O=C(Nc1ccc2[nH]ccc2c1)c1cc2cc(F)ccc2n1Cc1cccc(F)c1`, the AC50 is 19 µM (active).

For `C[C@]12CCC(=O)C[C@@H]1CC[C@@H]1[C@@H]2CC[C@]2(C)[C@@H](O)CC[C@@H]12`, the compound was called inactive.

With `ClCC(Cl)CCl`, the compound was called inactive.

As for `CCN1CCC2(CC1)COc1cc3c(cc12)N(C(=O)c1ccc(-c2ccc(-c4nnc(C)o4)cc2C)cc1)CC3`, the half-maximal activity concentration (AC50) was 59.8 µM (active).

Turning to `CC(C)(c1ccccc1)c1ccc(O)c(C(C)(C)c2ccccc2)c1`, the compound was classed as inactive.

Turning to `NC(=O)O`, the concentration at half-maximal activity (AC50) was 3.66 µM (active).

For `C=C(C)C(=O)[O][Sn]([CH2]CCC)([CH2]CCC)[CH2]CCC`, the concentration at half-maximal activity (AC50) is 0.0408 µM (active).

In the case of `O=C(O)C(Cl)(Cl)Cl`, the call was inactive.

As for `C=CC(=O)OCCCCCC(C)C`, the result was inactive.

As for `C[C@@H]1C[C@@H]([C@H](O)CC2CC(=O)NC(=O)C2)C(=O)[C@@H](C)C1`, the AC50 was 4.8 µM (active).

Take `CC(C)(C)c1cc(O)ccc1O`: the outcome was inactive.

Consider `O=C(O)C(F)(F)C(F)(F)C(F)(F)C(F)(F)C(F)(F)C(F)(F)F`, for which the concentration at half-maximal activity (AC50) was 10.2 µM (active).

`CC(C)(OO)c1ccccc1`: the AC50 is 45.7 µM (active).

`O=c1[nH]c(=O)[nH]c(=O)[nH]1`: the result was inactive.

As to `CC12CC1(C)C(=O)N(c1cc(Cl)cc(Cl)c1)C2=O` (centres undefined), the result was inactive.

For the compound `O=C1C2(Cl)C3(Cl)C4(Cl)C(Cl)(Cl)C5(Cl)C3(Cl)C1(Cl)C5(Cl)C24Cl` (centres undefined), the concentration at half-maximal activity (AC50) was 10.5 µM (active).

Regarding `Cc1ccccc1N`, the call was inactive.

On to `CCC(=O)C(CC(C)N(C)C)(c1ccccc1)c1ccccc1` (centres undefined), for which the half-maximal activity concentration (AC50) was 69.8 µM (active).

`CC(C)(C)CC(C)(C)c1ccc(O)cc1`: the call was inactive.

With `Cn1sc(Cl)cc1=O`, the concentration at half-maximal activity (AC50) is 106 µM (active).

Turning to `COc1cc(-c2ccc(N)c(OC)c2)ccc1N`, the result was inactive and the concentration at half-maximal activity (AC50) was 35.2 µM (active).

For `ClC1(Cl)C2(Cl)C3(Cl)C4(Cl)C(Cl)(Cl)C5(Cl)C3(Cl)C1(Cl)C5(Cl)C24Cl` (centres undefined), the outcome was inactive.

In the case of `Oc1cccc2cccnc12`, the half-maximal activity concentration (AC50) was 4.12 µM (active).

As to `CN(C)N=O`, the compound was called inactive.

Consider `CCC(C)(C)c1ccc(O)c(C(C)(C)CC)c1`, for which the AC50 was 29.7 µM (active).

Consider `O=C(O)C(F)(F)C(F)(F)C(F)(F)C(F)(F)C(F)(F)C(F)(F)C(F)(F)C(F)(F)C(F)(F)C(F)(F)F`, for which the AC50 was 85.3 µM (active).
